An excerpt weighted towards active compounds, which were near 9.9% of everything screened.
MCF10A rereplic = inducers of DNA re-replication in MCF 10A breast cells | Potency, µM (titrated, usually from 46.1 µM), for inactives: top-dose activity, positive = re-replication, hits mostly activators | MCF 10A DNA re-replication, Hoechst nuclear intensity, 48 h | 350,000 compounds, 2.9% hits; note: potency is the fitted concentration of half-maximal effect; % of control where 0% means no effect; nearly all actives have a fitted effect of over 50% in size
IL1B secr inh = blocks inflammasome-driven IL-1 beta release; THP-1 LPS/ATP IL-1B secretion, AlphaLISA, 16 h; active compounds read low; activity change, % at 57.5 µM; 360,000 compounds, 4.7% hits; in the data active = activity change below about -50%; inconclusive = mostly about -30% to -49%; note: % is set by controls: 0 for no effect and ±100 for the full control effect
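Secreted IL-1B measured by AlphaLISA bead assay after 16 h compound exposure of THP-1 cells; compounds (final up to 57.5 uM) added 1 h before LPS (250 ng/mL) and ATP (1.25 mM) stimulation; lower signal means less secretion.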
SW480 rereplic = inducers of DNA re-replication in SW480 colon cancer cells; SW480 DNA re-replication, Hoechst DNA content imaging, 48 h; Potency, µM (series often up to 46.1 µM), for inactives: top-dose re-replication activation, usual class: activators; 340,000 compounds, 1.8% hits; note: potency is the fitted concentration of half-maximal effect; % of control where 0% means no effect; nearly all actives have a fitted effect of over 55% in size
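Compounds, transferred as 23 nL by pin tool, were incubated with cells for 48 hr; DNA content per nucleus was then quantified by Hoechst staining and fluorescence plate imaging.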
KB-3-1 cytotox = KB-3-1 parental cell cytotoxicity; KB-3-1 viability, CellTiter-Glo ATP luminescence, 72 h; Potency, µM (doses to about 46.1 µM), actives largely listed as cytotoxic; 400,000 compounds, 1.4% hits; note: potency is the fitted concentration of half-maximal effect; % is set by controls: 0 for no effect and ±100 for the full control effect; nearly all actives have a fitted effect of over 60% in size
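Cytotoxicity in the drug-sensitive parental line KB-3-1 was scored as loss of CellTiter-Glo luminescence following 72 h incubation with compound. Values come from curve fitting of normalized concentration-response data.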
KB-V1 MDR tox = KB-V1 MDR subline cytotoxicity; KB-V1 MDR cells viability, CellTiter-Glo, 72 h; AID 1347076; 400,000 compounds, 3.4% hits; Potency, µM (series often up to 46.1 µM), hits mostly cytotoxic; note: potency is the fitted concentration of half-maximal effect; % is set by controls: 0 for no effect and ±100 for the full control effect; nearly all actives have a fitted effect of over 60% in size
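Cells of the MDR subline KB-V1 are plated, dosed with compound at multiple concentrations, and incubated 72 h at 37 degrees C; CellTiter-Glo is then added and luminescence read after 10 min.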
Starred values were filed as active, the others as inactive. Unless noted, calls come from the whole dose curve; as a rule, active = well fitted curve in the direction sought with a large enough effect; inconclusive = small, poorly fitted or top-dose-only effect, or another doubt; inactive = no such curve, though single readings can be large; an effect the other way counts as inactive or inconclusive.

What do the screens show for `CN1CCN(C(=O)/C=C/c2ccc([N+](=O)[O-])o2)CC1`?
MCF10A rereplic: 20.6µM*; IL1B secr inh: -57.8*; SW480 rereplic: 23.6%; KB-3-1 cytotox: inactive; KB-V1 MDR tox: inactive

How did Cc1ccccc1NC(=O)N1CCN(C(=O)c2ccco2)CC1 do in these assays?
MCF10A rereplic: 6.4%; IL1B secr inh: -10.3; SW480 rereplic: inconclusive; KB-3-1 cytotox: inactive; KB-V1 MDR tox: inactive

How did O=[N+]([O-])c1ccc(-c2cnc(SC(c3ccccc3)c3ccccc3)[nH]2)cc1 do in these assays?
MCF10A rereplic: inconclusive; IL1B secr inh: -52.0*; SW480 rereplic: inconclusive; KB-3-1 cytotox: inconclusive; KB-V1 MDR tox: inconclusive

How did CCOc1ccccc1NC(=S)NCCCn1ccnc1 do in these assays?
MCF10A rereplic: 0.581µM*; IL1B secr inh: 6.0; SW480 rereplic: inconclusive; KB-3-1 cytotox: inactive; KB-V1 MDR tox: inconclusive

Results for COC(=O)c1cccc(NC(=O)c2cc3sccc3n2C)c1 ?
MCF10A rereplic: -7.8%; IL1B secr inh: -15.8; SW480 rereplic: -2.1%; KB-3-1 cytotox: inactive; KB-V1 MDR tox: 9.2µM*

What do the screens show for `COc1ccc(OC)c(S(=O)(=O)Nc2cc(OC)c(Cl)cc2OC)c1`?
MCF10A rereplic: inconclusive; IL1B secr inh: -4.5; SW480 rereplic: 26.4%; KB-3-1 cytotox: inactive; KB-V1 MDR tox: inactive

How did O=C(NCCCO)/C(=C\c1ccco1)NC(=O)c1ccco1 do in these assays?
MCF10A rereplic: -1.4%; IL1B secr inh: -3.5; SW480 rereplic: 19.5%; KB-3-1 cytotox: inactive; KB-V1 MDR tox: inactive

Results for Cc1[nH]c2ccccc2c1C(=O)/C=C/c1ccccc1 ?
MCF10A rereplic: inconclusive; IL1B secr inh: -95.5*; SW480 rereplic: inconclusive; KB-3-1 cytotox: inconclusive; KB-V1 MDR tox: inactive

What do the screens show for `COc1ccc2c(/C=N/Nc3ccc(C(=O)O)cc3)c[nH]c2c1`?
MCF10A rereplic: 16.7%; IL1B secr inh: 73.7; SW480 rereplic: 13.5%; KB-3-1 cytotox: inactive; KB-V1 MDR tox: inactive

Results for CC1(C)C2CCC1(CS(=O)(=O)Nc1ccc(S(=O)(=O)N3CCCCC3)cc1)C(=O)C2 (stereo not given) ?
MCF10A rereplic: 2.0%; IL1B secr inh: 10.3; SW480 rereplic: inconclusive; KB-3-1 cytotox: inactive; KB-V1 MDR tox: 25.9µM*

What do the screens show for `CCCNC(=O)c1nn2cc(Br)cnc2c1Br`?
MCF10A rereplic: 10.8%; IL1B secr inh: 4.9; SW480 rereplic: -53.9%; KB-3-1 cytotox: inactive; KB-V1 MDR tox: inactive

Results for Cc1cc(Nc2ccc(C)c(Cl)c2)n2nc(Cc3ccccc3)nc2n1 ?
KB-3-1 cytotox: inactive; KB-V1 MDR tox: inactive

How did C[C@H]1CN([C@@H](C)CO)C(=O)CCCn2cc(nn2)CO[C@@H]1CN(C)C(=O)Nc1ccc2c(c1)OCCO2 do in these assays?
IL1B secr inh: 7.0; KB-3-1 cytotox: inactive; KB-V1 MDR tox: inactive

How did COc1ccc(/C=N/n2cc(-c3ccccc3)nc2N)cc1 do in these assays?
MCF10A rereplic: 23.1µM*; IL1B secr inh: 9.4; SW480 rereplic: inconclusive; KB-3-1 cytotox: 3.66µM*; KB-V1 MDR tox: 7.31µM*

How did O=C(CN1CCN(c2ccccc2O)CC1)Nc1cccnc1Cl do in these assays?
MCF10A rereplic: 7.0%; IL1B secr inh: -10.0; SW480 rereplic: inconclusive; KB-3-1 cytotox: inactive; KB-V1 MDR tox: inactive

How did Cc1noc(C)c1C(=O)N1CCN(c2ccc(OCc3ccccc3)cc2)CC1 do in these assays?
MCF10A rereplic: inconclusive; IL1B secr inh: -11.0; SW480 rereplic: -10.6%; KB-3-1 cytotox: inconclusive; KB-V1 MDR tox: 14.6µM*

What do the screens show for `CCCN1CCN(C(=O)C2CCN(S(=O)(=O)c3c(C)noc3/C=C/c3ccc(C)cc3)CC2)CC1`?
MCF10A rereplic: inconclusive; IL1B secr inh: inconclusive; SW480 rereplic: 16.4µM*; KB-3-1 cytotox: 25.9µM*; KB-V1 MDR tox: inconclusive

What do the screens show for `CS(=O)(=O)N(CC(=O)NCCSC1CCCCC1)c1ccc2c(c1)OCO2`?
MCF10A rereplic: 8.5%; IL1B secr inh: -0.1; SW480 rereplic: 10.6%; KB-3-1 cytotox: inactive; KB-V1 MDR tox: 18.4µM*
